Rows were chosen to be rich in hits. Some 2.2% of all compounds tested hit in one or more screens of this group.
MOR-DOR inv ag: inverse agonists of human mu-delta opioid receptor heterodimerization. cell-based MOR-DOR heterodimer luminescence, inverse agonism. inhibition, % at 9.3 µM. hit rate 0.21% among 340,000. AID 504357; in the data active = inhibition above about 22%, passing the limit was not always enough;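 also: 0% = cells with DMSO and 100% = wells without cells with DMSO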
OPRM1-OPRD1 ag: agonists of human mu-delta opioid receptor heterodimerization | P35372+P41143 | cells, OPRM1-OPRD1 heterodimerization, luminescence | activation, % at 9.3 µM | hit rate 0.3% among 340,000; in the data active = activation above about 18%;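 also: 0% = vehicle-treated cells and 100% = reference agonist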
HTR5A ag: activates human HTR5A in OPRM1-OPRD1 agonist counter-screen; activation, % at 9.3 µM; hit rate 0.61% among 340,000; HTR5A agonist assay, luminescence, cell-based; P47898; in the data active = activation mostly above about 9.5%, no sharp cut-off; inactive = mostly below about 7.6%;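 also: 0% = cells with vehicle only and 100% = reference agonist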
HTR5A inv ctr: HTR5A inverse agonism, opioid heterodimer counter-screen; P47898; inhibition, % at 9.3 µM; hit rate 0.083% among 340,000; AID 504634; HTR5A cell line, luminescence; in the data active = inhibition mostly above about 23%, no sharp cut-off; inactive = mostly below about 18%;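 also: 0% = cells with DMSO and 100% = no-cell wells with DMSO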
m5-HT2A agonist: activates the mouse 5-HT2A serotonin receptor; P35363; hit rate 0.66% among 360,000; activation, % at 7.6 µM; CHO-K1 mHTR2A beta-arrestin complementation, luminescence; percent of 30 µM serotonin response;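 active = activation above a run cutoff, the mean activation of all tested compounds plus 3 SD, cut at about 14% in these data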;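 also: 0% = plate median of compound wells and 100% = 30 µM serotonin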
sPLA2-III inh: Blocks human group III sPLA2 activity. inhibition, % at 12.2 µM. hit rate 0.56% among 370,000. AID 743126. Q9NZ20. QFRET BODIPY PC-A2 liposome hydrolysis, fluorescence;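 active = inhibition above mean plus 3 SD of compounds lying within the high and low control bounds, cut at about 19% in these data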;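 also: 0% = median of test compound wells and 100% = no enzyme DMSO wells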
Target sequence (Q9NZ20 whole entry, looked up): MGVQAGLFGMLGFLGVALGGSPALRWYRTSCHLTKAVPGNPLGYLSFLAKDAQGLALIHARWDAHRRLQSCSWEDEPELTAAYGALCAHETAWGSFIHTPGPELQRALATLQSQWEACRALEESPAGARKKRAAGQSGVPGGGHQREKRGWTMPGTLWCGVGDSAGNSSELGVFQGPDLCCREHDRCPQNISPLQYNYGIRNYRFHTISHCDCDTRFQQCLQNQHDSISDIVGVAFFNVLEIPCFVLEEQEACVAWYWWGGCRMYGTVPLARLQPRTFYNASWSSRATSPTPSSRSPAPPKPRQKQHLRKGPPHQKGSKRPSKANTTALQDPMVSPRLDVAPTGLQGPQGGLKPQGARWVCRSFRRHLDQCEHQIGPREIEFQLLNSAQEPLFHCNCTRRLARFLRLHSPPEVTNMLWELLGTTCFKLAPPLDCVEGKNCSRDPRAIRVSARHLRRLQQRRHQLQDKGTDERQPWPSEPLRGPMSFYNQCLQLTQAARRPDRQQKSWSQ
hGIII sPLA2 conf: human GIII-sPLA2 inhibition, confirmation | shares compounds with sPLA2-III inh | recombinant hGIII-sPLA2, BODIPY PC-A2 QFRET fluorescence | inhibition, % at 12.2 µM | hit rate 34% among 2,000;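 active = mean inhibition across triplicates above the hit cutoff set in the earlier primary screen, cut at about 19% in these data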;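 also: 0% = enzyme with DMSO and 100% = DMSO wells lacking enzyme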
535nm interf: optically interferes with 535nm fluorescence in sPLA2 counter-screen; BODIPY FL product fluorescence interference, QFRET; inhibition, % at 12.2 µM; shares compounds with sPLA2-III inh; hit rate 8.5% among 2,000;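 active = average inhibition above the solvent-only control mean plus 3 SD, cut at about 6% in these data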;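 also: 0% = DMSO with substrate plus product and 100% = DMSO with substrate alone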
BODIPY interf DR: counter-screen for HGIII-sPLA2 inhibitors: 535nm fluorescence interference, dose response. shares compounds with sPLA2-III inh. BODIPY FL product fluorescence interference, cell-free. IC50, µM. 240 tested, under 10 active;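 active = IC50 at or below 10 µM; inactive = IC50 above 10 µM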
* hit, by the source's call; / = no result shown; ! = not active in a repeat.

SMILES | MOR-DOR inv ag | OPRM1-OPRD1 ag | HTR5A ag | HTR5A inv ctr | m5-HT2A agonist | sPLA2-III inh | hGIII sPLA2 conf | 535nm interf | others
Nc1ccc2c(c1)C(=O)c1cc(N)c(Cl)cc1-2 | 9 | -2 | 0 | 1 | -4 | 29* | 31* | 8.2*
Cc1ccc(SCC(=O)NC(=O)NCCC(C)C)c(C)c1 | -32 | 6 | 10 | -30 | 3 | -3 | / | /
O=C(NNC(=S)NC(=O)c1cccs1)c1ccc(NC(=O)c2ccccc2)cc1 | 19 | -3 | -3 | 7 | 1 | 21* | 41* | -34 | BODIPY interf DR=>122
O=C(NC1CCCCN(Cc2cccc(C(F)(F)F)c2)C1=O)c1ccc(-c2ccccc2)cc1 (stereo not given) | / | / | / | / | / | 3 | / | /
Cc1sc(NC(=O)c2ccccc2)c(C(=O)c2ccccc2)c1C | -1 | 0 | -2 | 6 | -6 | 2 | / | /
O=C(Nc1nnc([C@@H]2C[C@H](O)[C@@H](CO)O2)s1)c1ccccc1Cl | / | / | / | / | 2 | 20* | 0 | -2
Cc1cc(N(C)C)ccc1N=Nc1ccc2ncccc2c1 | -3 | 1 | -5 | 20 | 5 | 23* | 23* | 2
COc1cccc(NC(=S)NNC(=O)c2ccccc2OC(F)F)c1 | 10 | -2 | 1 | -18 | -6 | 25* | 31* | 6
O=C(NC(=S)Nc1ccc(S(=O)(=O)N2CCCCC2)cc1)c1cccs1 | 6 | -1 | 0 | -1 | 0 | 19* | 19* | -4
O=C(OC12CCCN(C1)/C(=C/c1ccc(Cl)cc1)C2)c1ccc(F)cc1 (stereo not given) | / | / | / | / | / | -4 | / | /
CCOC(=O)C1C(c2ccc(C)o2)NC(=O)NC1(O)C(F)(F)F (stereo not given) | 6 | -1 | 0 | 0 | 4 | 20* | 0 | -4
CCn1ncc(Cl)c1C(=O)NC(C)c1ccccc1 (stereo not given) | 16 | -3 | -3 | 18 | 3 | 21* | 0 | -6
COc1ccc2cc(C(=O)N/N=C/c3sc4ccccc4c3O)ccc2c1 | -13 | 2 | -3 | 6 | -3 | 21* | -28 | -33
COc1ccc(Cn2cc(CN3[C@H](C)COc4cc(Br)ccc4S3(=O)=O)nn2)cc1 | / | / | / | / | / | 11 | / | /
CCCOc1nc2c(c(=O)n(C)c(=O)n2C)n1CCC | 13 | -2 | -4 | 5 | 3 | 0 | / | /
CC(=O)OCC1OC(n2cc(F)c(=O)[nH]c2=O)C(OC(C)=O)C1OC(C)=O (stereo not given) | 4 | -1 | 0 | 22 | 6 | 19* | 1 | -7
O=C(CC(=O)N/N=C/c1ccccc1O)NCc1cccnc1 | 22 | -4 | 0 | 5 | 2 | 19* | -4 | -4
CC(C)C[C@H]1COc2cccc(N3CCCC3)c2S(=O)(=O)N1C | / | / | / | / | / | 6 | / | /
O=C(NCC1CCCO1)C(=O)NCC(c1ccco1)N1CCN(c2ccc(F)cc2)CC1 (stereo not given) | 19 | -3 | 0 | -2 | 0 | 21* | 3 | -18
O=C(c1cccc(S(=O)(=O)NCc2ccccc2)c1)N1CCN(Cc2ccccc2)CC1 | 6 | -2 | -1 | 6 | -4 | -6 | / | /
COC(=O)CCCC1=CC2=C(c3ccccc3)C(=O)C(C)(OC(=O)C3CCCC3)C(=O)C2=CN1CCN1CCOCC1 (stereo not given) | 11 | -2 | -1 | -9 | -4 | -8 | / | /
COC(=O)C1CN(Cc2cn(CCC3OCCO3)nn2)CCS(=O)(=O)N1Cc1ccc(F)cc1 (stereo not given) | / | / | / | / | / | 10 | / | /
Nc1nonc1-n1nnc(C(=O)N/N=C/c2ccc(OCc3ccccc3)cc2)c1COc1ccc(F)cc1 | -5 | 1 | 1 | 13 | -2 | -5 | / | /
Cc1ccc(Nc2n[nH]c(=S)s2)cc1 | / | / | / | / | -4 | 24* | 34* | 0 | BODIPY interf DR=>122
COC(=O)N/N=C/c1c(C)nn(-c2cccc(Cl)c2)c1Cl | 0 | 0 | -3 | 7 | -2 | 20* | 5 | -6
SMILES | MOR-DOR inv ag | OPRM1-OPRD1 ag | HTR5A ag | HTR5A inv ctr | m5-HT2A agonist | sPLA2-III inh | hGIII sPLA2 conf | 535nm interf | others
NS(=O)(=O)c1ccc(NC(=S)NC(=O)c2cccs2)cc1 | 22 | -4 | 1 | 1 | -1 | 6 | / | /
CCOC(=O)C1CCCN(C(=O)c2cc3ncc(Br)cn3n2)C1 (stereo not given) | 9 | -2 | 2 | 1 | -2 | 21* | 0 | -9
CN(C)CCN(Cc1ccccc1)C(c1cc2ccccc2o1)c1nnnn1C(C)(C)C (stereo not given) | / | / | / | / | -9 | -15 | / | /
COC(=O)c1cccc(/C=N/NC(N)=S)c1O | -4 | 1 | 3 | 4 | -2 | 21* | 20* | -1
C[C@H]1O[C@@H](n2c3ccc(Cl)cc3c3ccc4c5cc(Cl)ccc5[nH]c4c32)[C@H](O)[C@H](O)[C@H]1O | / | / | / | / | / | -14 | / | /
O=S(=O)(CC1NCc2ccccc21)NCCc1ccccc1 (stereo not given) | / | / | / | / | / | 7 | / | /
CCC(=O)Nc1c(C(=O)N2CCN(c3ccccn3)CC2)cnn1-c1ccc(C)cc1 | -5 | 1 | 2 | -6 | -2 | 22* | -1 | -9
CN1c2ccccc2Sc2cc(N)ccc21 | -9 | 2 | 4 | -16 | 3 | 21* | 36* | 11*
CCCCNC(=S)NNC(=O)c1cc(C2CC2)nc2ccccc12 | 12 | -2 | 1 | -3 | -12 | 15 | / | /
N=C(N)SCc1ccccc1Cl | 6 | -1 | -4 | 14 | -5 | 34* | 11 | -6
COc1ccc(C(=O)N/N=C/c2sc3ccccc3c2O)cc1 | -25 | 4 | 1 | -6 | -4 | / | / | /
COC(=O)C1=C(C)N(Cc2ccccc2C(F)(F)F)C(=NCC2CC2)NC1c1cccc(F)c1 (stereo not given) | / | / | / | / | / | -7 | / | /
CCOC1(C)OCC(=O)[C@]2(CCC3C4CCC5=CC(=O)C=CC5(C)C4C(=O)CC32C)O1 (stereo not given in full) | 10 | -1 | 3 | -1 | -2 | 19* | 0 | -15
CCN(CC)CCCN1C=C2C(=O)C(C)(OC(=O)CCc3ccccc3)C(=O)C=C2C=C1c1ccc(C#N)cc1 (stereo not given) | -8 | 1 | 1 | -14 | -5 | / | / | /
CC1(C)CCCN(C(=O)c2ccc3c(c2NCCO)C(=O)c2ccccc2C3=O)C1 | -47 | 8 | -4 | 2 | -3 | 26* | 36* | -14 | BODIPY interf DR=>122
COc1cccc(Cn2cc(COC(=O)NCC(C)C)nn2)c1 | / | / | / | / | / | -3 | / | /
C=CCc1cc(Cl)ccc1OCCCNC(C)C | -6 | 1 | -1 | -21 | -3 | 23* | -9 | -26
CC(=NN1CCN(c2ccccn2)CC1)c1ccccc1O | / | / | / | / | / | -3 | / | /
Clc1ccc(OCCCCCN2CCCC2)c(Br)c1 | -1 | 0 | 0 | -1 | -6 | -8 | / | /
O=C(O)CCCNC(=O)C(c1ccccc1)c1ccccc1 | 15 | -3 | -4 | 12 | 5 | 21*! | -2 | -6
S=c1[nH]nc(COc2ccccc2)n1-c1ccc(Cl)cc1 | -1 | 0 | -5 | 0 | 2 | 22* | 33* | -1 | BODIPY interf DR=>122

From PubChem BioAssay
